Where a chain is given by its changes, count along the chain named.
Legend:
Experiment in all cases: protein-binding microarray (PBM); PBM: ~300 nM protein, 6 mM HEPES pH 7.8, 80 mM KCl, 0.5 mM EDTA, 0.5 mM EGTA, 6% glycerol, 35 ng/ul poly-dIdC, 1% milk, 1 h, room temperature; Ap Aiptasia and Nv Nematostella (sea anemones) / Co Capsaspora / Aq Amphimedon (sponge) / Dm Drosophila / Hu human; RHD is the Rel homology domain; high values mean tight binding
Details in all cases: dsDNA, one strand shown
[1] = molecular target: T1, GST-Ap-NF-kB RHD (Exaiptasia pallida (Aiptasia), UniProt A0A913YAJ5 2-422)
T1 sequence: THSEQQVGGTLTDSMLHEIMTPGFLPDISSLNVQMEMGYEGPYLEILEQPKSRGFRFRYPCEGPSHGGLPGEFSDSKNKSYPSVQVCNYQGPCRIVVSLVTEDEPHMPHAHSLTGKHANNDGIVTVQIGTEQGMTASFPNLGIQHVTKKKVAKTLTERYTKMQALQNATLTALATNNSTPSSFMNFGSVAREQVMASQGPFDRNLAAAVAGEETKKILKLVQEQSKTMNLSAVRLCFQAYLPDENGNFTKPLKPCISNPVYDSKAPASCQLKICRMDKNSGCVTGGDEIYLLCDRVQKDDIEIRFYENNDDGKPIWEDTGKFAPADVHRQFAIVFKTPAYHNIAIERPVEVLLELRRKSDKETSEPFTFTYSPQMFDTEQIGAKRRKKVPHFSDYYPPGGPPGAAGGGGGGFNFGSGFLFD

[2] = molecular target: T2, GST-Nv-NF-kB (Cys allele) (Nematostella vectensis, UniProt E5G601 2-411)
T2 sequence: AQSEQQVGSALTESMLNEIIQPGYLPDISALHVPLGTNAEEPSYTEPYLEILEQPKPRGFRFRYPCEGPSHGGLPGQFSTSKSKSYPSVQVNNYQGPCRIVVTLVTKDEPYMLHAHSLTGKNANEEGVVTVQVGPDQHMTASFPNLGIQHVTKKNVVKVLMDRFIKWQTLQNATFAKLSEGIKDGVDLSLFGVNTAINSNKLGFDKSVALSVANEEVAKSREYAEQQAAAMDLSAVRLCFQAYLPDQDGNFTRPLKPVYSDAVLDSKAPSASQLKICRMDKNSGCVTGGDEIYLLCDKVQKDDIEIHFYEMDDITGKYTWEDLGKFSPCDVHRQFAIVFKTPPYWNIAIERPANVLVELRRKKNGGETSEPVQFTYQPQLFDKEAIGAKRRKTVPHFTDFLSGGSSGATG

[3] = molecular target: T3, GST-Nv-NF-kB (Ser allele) (Nematostella vectensis, UniProt A7UNT2 2-411)
T3 sequence: T2 sequence with Q21R, C66S, S207N, E215Q, V217A, E225K, A268E, D399E

[4] = molecular target: T4, GST-Co-NF-kB (Capsaspora owczarzaki, UniProt F1ARL5 200-546)
T4 sequence: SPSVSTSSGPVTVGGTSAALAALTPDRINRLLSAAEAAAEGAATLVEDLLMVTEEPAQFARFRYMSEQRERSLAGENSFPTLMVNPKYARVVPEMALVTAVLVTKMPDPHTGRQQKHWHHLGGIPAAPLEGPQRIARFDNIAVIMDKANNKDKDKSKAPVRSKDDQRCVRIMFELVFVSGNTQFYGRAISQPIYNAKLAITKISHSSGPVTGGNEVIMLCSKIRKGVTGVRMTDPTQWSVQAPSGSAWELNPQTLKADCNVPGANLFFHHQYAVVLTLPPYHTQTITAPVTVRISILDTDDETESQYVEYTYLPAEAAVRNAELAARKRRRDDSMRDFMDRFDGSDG

[5] = molecular target: T5, GST-Dm-Relish (Drosophila melanogaster, UniProt Q94527 99-473)
T5 sequence: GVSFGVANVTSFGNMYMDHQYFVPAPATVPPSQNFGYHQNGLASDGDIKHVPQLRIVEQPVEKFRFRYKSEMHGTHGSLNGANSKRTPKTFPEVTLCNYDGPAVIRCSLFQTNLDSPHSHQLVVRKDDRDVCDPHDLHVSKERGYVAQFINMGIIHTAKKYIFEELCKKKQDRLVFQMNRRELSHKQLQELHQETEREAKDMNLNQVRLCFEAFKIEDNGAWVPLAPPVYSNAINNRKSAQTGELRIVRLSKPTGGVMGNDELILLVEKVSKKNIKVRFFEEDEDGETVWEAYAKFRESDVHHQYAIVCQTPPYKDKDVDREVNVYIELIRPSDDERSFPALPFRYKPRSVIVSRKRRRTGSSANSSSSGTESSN

[6] = molecular target: T6, GST-Aq-NF-kB (Amphimedon queenslandica, UniProt A9Y5G7 2-389)
T6 sequence: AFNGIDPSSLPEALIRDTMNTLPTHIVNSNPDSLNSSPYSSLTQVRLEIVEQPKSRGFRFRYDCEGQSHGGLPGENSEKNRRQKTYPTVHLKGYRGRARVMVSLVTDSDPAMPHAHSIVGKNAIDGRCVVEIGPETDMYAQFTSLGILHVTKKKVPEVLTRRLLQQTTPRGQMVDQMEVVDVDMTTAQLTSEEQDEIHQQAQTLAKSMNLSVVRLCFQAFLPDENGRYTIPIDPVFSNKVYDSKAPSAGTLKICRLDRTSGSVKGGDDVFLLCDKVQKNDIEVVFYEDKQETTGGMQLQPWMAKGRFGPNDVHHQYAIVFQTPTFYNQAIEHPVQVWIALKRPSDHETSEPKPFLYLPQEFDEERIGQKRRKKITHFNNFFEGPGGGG

[7] = molecular target: GST-Hu-p50 (Homo sapiens, UniProt P19838 7-356)
GST-Hu-p50, sequence (P19838 7-356): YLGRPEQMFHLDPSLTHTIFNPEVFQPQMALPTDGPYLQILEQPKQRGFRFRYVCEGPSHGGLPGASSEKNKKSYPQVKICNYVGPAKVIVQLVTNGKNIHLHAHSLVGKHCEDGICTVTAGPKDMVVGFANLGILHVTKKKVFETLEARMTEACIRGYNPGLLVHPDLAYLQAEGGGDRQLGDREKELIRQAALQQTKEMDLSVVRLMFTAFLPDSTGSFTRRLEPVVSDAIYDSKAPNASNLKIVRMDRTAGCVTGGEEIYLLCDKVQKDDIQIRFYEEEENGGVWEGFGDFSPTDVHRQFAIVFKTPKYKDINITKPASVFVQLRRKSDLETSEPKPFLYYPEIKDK

Row | Sequence | binding signal [1] | binding signal [2] | binding signal [3] | binding signal [4] | binding signal [5] | binding signal [6] | binding signal [7]
1 | CCGATTAACATCAAAACTTTCCCTGATGTTAATCGGGTCTTGATTCGCTTGACGCTGCTG | 4.81 z-score | 8.68 z-score | 8.65 z-score | 6.16 z-score | 4.08 z-score | 7.54 z-score | 5.54 z-score
2 | CCGATTAACATCAGGGGGATACCTGATGTTAATCGGGTCTTGATTCGCTTGACGCTGCTG | 7.92 z-score | 7.48 z-score | 6.28 z-score | 6.16 z-score | 8.18 z-score | 8.7 z-score | 5.56 z-score
3 | CCGATTAACATCAAAGAACCCCCTGATGTTAATCGGGTCTTGATTCGCTTGACGCTGCTG | 8 z-score | 6.95 z-score | 7.44 z-score | 3.51 z-score | 8.69 z-score | 6.42 z-score | 6.47 z-score
4 | CCGATTAACATCAGGGAAGACCCTGATGTTAATCGGGTCTTGATTCGCTTGACGCTGCTG | 4.49 z-score | 5.72 z-score | 3.5 z-score | 1.33 z-score | 7.97 z-score | 7.06 z-score | 3.16 z-score
5 | CCGATTAACATCAGAATATCCCCTGATGTTAATCGGGTCTTGATTCGCTTGACGCTGCTG | 7.8 z-score | 7.86 z-score | 8.08 z-score | 3.97 z-score | 6.49 z-score | 5.85 z-score | 5.75 z-score
6 | CCGATTAACATCAGGACCCCCCCTGATGTTAATCGGGTCTTGATTCGCTTGACGCTGCTG | 7.35 z-score | 4.56 z-score | 3.23 z-score | 2.94 z-score | 6.37 z-score | 7.44 z-score | 4.44 z-score
7 | CCGATTAACATCAGGGAATCACATGATGTTAATCGGGTCTTGATTCGCTTGACGCTGCTG | 1.95 z-score | 2.66 z-score | 2.47 z-score | 2.22 z-score | 9.15 z-score | 3.28 z-score | 1.14 z-score
8 | CCGATTAACATCACCCTCCCCCCTGATGTTAATCGGGTCTTGATTCGCTTGACGCTGCTG | 4.55 z-score | 4.25 z-score | 4.55 z-score | 6.06 z-score | 3.66 z-score | 3.9 z-score | 4.13 z-score
9 | CCGATTAACATCAAGGGGAATACTGATGTTAATCGGGTCTTGATTCGCTTGACGCTGCTG | 8.04 z-score | 9.26 z-score | 8.56 z-score | 6.16 z-score | 6.38 z-score | 6.62 z-score | 6.33 z-score
10 | CCGATTAACATCACTGAAATCCCTGATGTTAATCGGGTCTTGATTCGCTTGACGCTGCTG | 2.61 z-score | 2.29 z-score | 1.72 z-score | 1.34 z-score | 3.35 z-score | 2.54 z-score | 1.71 z-score
11 | CCGATTAACATCACAAGTTTCCCTGATGTTAATCGGGTCTTGATTCGCTTGACGCTGCTG | 4.14 z-score | 5.33 z-score | 5.84 z-score | 4.92 z-score | 2.52 z-score | 5.24 z-score | 4.17 z-score
12 | CCGATTAACATCACAAAAAACCCTGATGTTAATCGGGTCTTGATTCGCTTGACGCTGCTG | 3.76 z-score | 4.37 z-score | 4.38 z-score | 1.78 z-score | 5.51 z-score | 5.58 z-score | 4.61 z-score
13 | CCGATTAACATCAAAATCTCCCCTGATGTTAATCGGGTCTTGATTCGCTTGACGCTGCTG | 8.53 z-score | 7.57 z-score | 8.79 z-score | 7.3 z-score | 4.44 z-score | 6.41 z-score | 5.85 z-score
14 | CCGATTAACATCAGCGGGAATCCTGATGTTAATCGGGTCTTGATTCGCTTGACGCTGCTG | 2.44 z-score | 3.26 z-score | 2.64 z-score | 2.25 z-score | 6.33 z-score | 3.03 z-score | 2.21 z-score
15 | CCGATTAACATCAAGGAAATCCCTGATGTTAATCGGGTCTTGATTCGCTTGACGCTGCTG | 4.83 z-score | 4.91 z-score | 2.74 z-score | 1.77 z-score | 7.71 z-score | 5.91 z-score | 3.79 z-score
16 | CCGATTAACATCAAACTACCCCCTGATGTTAATCGGGTCTTGATTCGCTTGACGCTGCTG | 5.45 z-score | 4.01 z-score | 4.35 z-score | 5.82 z-score | 2.49 z-score | 4.3 z-score | 4.12 z-score
17 | CCGATTAACATCAGGGAAAGACCTGATGTTAATCGGGTCTTGATTCGCTTGACGCTGCTG | 3.24 z-score | 5.27 z-score | 4.32 z-score | 1.41 z-score | 5.61 z-score | 7.5 z-score | 3.67 z-score
18 | CCGATTAACATCAAAGAATTCCCTGATGTTAATCGGGTCTTGATTCGCTTGACGCTGCTG | 5.56 z-score | 7.26 z-score | 7.47 z-score | 4.52 z-score | 5.42 z-score | 6.11 z-score | 5.05 z-score
19 | CCGATTAACATCAAGTCTCCCCCTGATGTTAATCGGGTCTTGATTCGCTTGACGCTGCTG | 6.67 z-score | 5.33 z-score | 7.25 z-score | 8.63 z-score | 2.82 z-score | 4.5 z-score | 5.75 z-score
20 | CCGATTAACATCAGGAACTTCCCTGATGTTAATCGGGTCTTGATTCGCTTGACGCTGCTG | 4.62 z-score | 5.28 z-score | 3.16 z-score | 1.73 z-score | 4.4 z-score | 7.58 z-score | 3.6 z-score
21 | CCGATTAACATCAGGGGGTTTACTGATGTTAATCGGGTCTTGATTCGCTTGACGCTGCTG | 7.86 z-score | 6.45 z-score | 7.4 z-score | 2.97 z-score | 9.74 z-score | 7.06 z-score | 7.11 z-score
22 | CCGATTAACATCAGGGACTCCCCTGATGTTAATCGGGTCTTGATTCGCTTGACGCTGCTG | 11.3 z-score | 9.16 z-score | 7.65 z-score | 4.68 z-score | 10.3 z-score | 9.57 z-score | 6.03 z-score

— article PMC5700166
